This passage reports composite z-score results from PubChem BioAssay.

Sequence of Neurogenic locus notch homolog protein 3 (Homo sapiens) (Q9UM47 whole entry, looked up): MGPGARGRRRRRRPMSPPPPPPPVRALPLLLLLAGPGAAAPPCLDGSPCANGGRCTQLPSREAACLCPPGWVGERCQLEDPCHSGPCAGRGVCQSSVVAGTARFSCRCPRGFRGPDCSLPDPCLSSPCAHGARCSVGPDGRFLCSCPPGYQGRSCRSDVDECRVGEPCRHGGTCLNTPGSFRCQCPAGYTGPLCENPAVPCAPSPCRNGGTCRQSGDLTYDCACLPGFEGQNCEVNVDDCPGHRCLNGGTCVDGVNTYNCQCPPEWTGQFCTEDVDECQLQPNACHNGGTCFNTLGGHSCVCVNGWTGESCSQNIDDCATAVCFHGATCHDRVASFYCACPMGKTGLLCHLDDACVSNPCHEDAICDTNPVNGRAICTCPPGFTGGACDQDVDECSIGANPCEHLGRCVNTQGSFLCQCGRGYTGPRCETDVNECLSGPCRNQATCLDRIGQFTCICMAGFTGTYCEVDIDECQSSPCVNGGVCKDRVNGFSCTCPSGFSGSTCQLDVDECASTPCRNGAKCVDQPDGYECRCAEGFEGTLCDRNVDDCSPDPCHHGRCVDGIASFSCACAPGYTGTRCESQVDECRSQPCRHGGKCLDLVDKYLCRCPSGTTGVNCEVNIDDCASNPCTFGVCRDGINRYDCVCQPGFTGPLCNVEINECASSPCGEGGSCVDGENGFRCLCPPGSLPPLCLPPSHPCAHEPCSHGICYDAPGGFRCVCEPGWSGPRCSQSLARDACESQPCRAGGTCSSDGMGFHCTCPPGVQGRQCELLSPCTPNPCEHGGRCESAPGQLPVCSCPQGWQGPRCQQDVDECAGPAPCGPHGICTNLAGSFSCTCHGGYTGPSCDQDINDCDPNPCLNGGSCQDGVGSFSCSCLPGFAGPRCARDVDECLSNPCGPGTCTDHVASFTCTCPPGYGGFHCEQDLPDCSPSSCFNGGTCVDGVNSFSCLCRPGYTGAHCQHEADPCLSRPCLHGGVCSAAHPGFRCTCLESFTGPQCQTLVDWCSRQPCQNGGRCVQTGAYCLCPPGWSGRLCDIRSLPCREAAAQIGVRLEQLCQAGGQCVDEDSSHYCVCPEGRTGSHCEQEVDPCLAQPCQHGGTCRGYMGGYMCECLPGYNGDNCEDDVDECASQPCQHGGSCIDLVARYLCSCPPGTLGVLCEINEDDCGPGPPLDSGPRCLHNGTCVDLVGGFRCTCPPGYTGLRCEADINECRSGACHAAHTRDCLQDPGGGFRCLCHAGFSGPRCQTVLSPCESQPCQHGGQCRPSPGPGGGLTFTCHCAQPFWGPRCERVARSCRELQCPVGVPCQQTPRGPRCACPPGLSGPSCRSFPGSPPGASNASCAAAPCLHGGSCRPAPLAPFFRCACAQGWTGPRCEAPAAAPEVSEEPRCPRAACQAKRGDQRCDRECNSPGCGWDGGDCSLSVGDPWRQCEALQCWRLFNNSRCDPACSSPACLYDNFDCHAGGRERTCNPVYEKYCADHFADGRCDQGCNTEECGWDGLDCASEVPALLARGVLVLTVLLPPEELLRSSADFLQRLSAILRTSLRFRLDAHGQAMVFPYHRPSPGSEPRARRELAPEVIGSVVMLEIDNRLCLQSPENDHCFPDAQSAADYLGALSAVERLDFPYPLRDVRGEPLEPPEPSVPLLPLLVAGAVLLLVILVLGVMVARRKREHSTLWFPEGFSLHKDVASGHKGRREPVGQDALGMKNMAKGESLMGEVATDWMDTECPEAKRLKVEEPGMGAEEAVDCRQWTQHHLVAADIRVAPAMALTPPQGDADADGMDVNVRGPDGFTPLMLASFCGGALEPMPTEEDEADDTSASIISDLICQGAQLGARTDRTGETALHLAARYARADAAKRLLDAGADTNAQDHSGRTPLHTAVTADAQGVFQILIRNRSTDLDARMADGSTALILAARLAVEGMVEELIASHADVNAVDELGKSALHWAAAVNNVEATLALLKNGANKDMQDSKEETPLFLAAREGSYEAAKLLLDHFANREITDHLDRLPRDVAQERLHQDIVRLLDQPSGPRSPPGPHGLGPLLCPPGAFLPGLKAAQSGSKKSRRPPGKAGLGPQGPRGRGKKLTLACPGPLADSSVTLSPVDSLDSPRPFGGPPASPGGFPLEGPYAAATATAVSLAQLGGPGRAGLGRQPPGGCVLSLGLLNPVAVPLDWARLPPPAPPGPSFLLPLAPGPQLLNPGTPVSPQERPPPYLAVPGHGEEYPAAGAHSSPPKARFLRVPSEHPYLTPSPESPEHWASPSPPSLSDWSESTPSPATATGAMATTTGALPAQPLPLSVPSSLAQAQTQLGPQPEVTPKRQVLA

The assay addresses Neurogenic locus notch homolog protein 3 (Homo sapiens) (UniProt Q9UM47). As to the kind of experiment: small molecules binding NOTCH3 protein – biochemical, 635/667 nm fluorescence, primary screen (AID 1096). Conditions: small-molecule microarray, 635 nm fluorescence, higher = more signal.
Consider `C=C(/C(=C/C[C@H](OC(C)=O)c1ccccc1OCCO)c1cc(C(=O)OC)ccc1OC)C(C)C`, for which the composite z-score is -0.189. As for `C[N+](C)(C)CCCC[C@@H]1NC(=O)[C@H]2C[C@@H](C(=O)NCCCCCCN)[C@@H](c3ccc(O)cc3)N2C1=O`, the composite z-score was 0.64. As for `COc1ccccc1CN1C(=O)c2ccccc2[C@](Cc2ccccc2I)(C(=O)NCC(F)(F)F)[C@@H]1c1ccc(CO)cc1`, the composite z-score came to 0.872. With `O=C(NCc1ccccc1)[C@@H]1c2ccccc2C(=O)N(Cc2ccccc2C(F)(F)F)[C@H]1c1ccc(CO)cc1` the figure was -0.0406. With `COC(=O)[C@H](Cc1ccccc1)N1CC(/C=C/C2CC2)=C[C@H]1[C@H](O)Cc1ccccc1`, the composite z-score turned out to be 0.899.

Take `CCOC(=O)C1=CC[C@@H](c2ccc(OCc3ccccc3)c(OC)c2)N(S(=O)(=O)c2ccc(C)cc2)[C@H]1c1ccc(SC)cc1`: the composite z-score is 1.12.

On to `COc1cccc(/C=C/C=O)c1`, for which the composite z-score is 0.181. As for `CC(=O)NCCCC[C@@H]1NC(=O)[C@H]2C[C@@H](C(=O)NCCCC[N+](C)(C)C)[C@@H](c3cccc(OCCO)c3)N2C1=O`, the figure is 1.01; as for `O=C1C2C=CC(C(O)c3ccccc3)N(Nc3ccccc3F)C2C(=O)N1c1ccccc1` (centres undefined), 0.023; as for `CCOC(=O)C[C@H]1[C@H](OC(=O)c2ccccc2-c2ccccc2)[C@@H](NC(=O)c2ccc(-c3ccccc3)cc2)c2cc(OCCCO)ccc2N1C(=O)c1ccc2ccccc2n1`, 0.592.

On to `CO[C@]12C=C(Br)[C@@H](C[C@@H]1c1cccc(C)c1)[C@@]1(CO1)C2=O`, for which the composite z-score was 0.537. With `[N-]=[N+]=Nc1ccccc1[C@@H]1OC(c2ccc(OCCCO)cc2)=N[C@]1(Cc1ccccc1)C(=O)NCC(O)CO` (some centres undefined) the figure was 0.0643; with `COc1ccc([Si](C)(C)[C@@H]2[C@@H](CCn3cc([C@H](O)c4ccccc4)nn3)O[C@]3(C(=O)N(Cc4ccc(N5CCC5=O)cc4)c4ccccc43)[C@H]2C)cc1`, -0.231; with `C=CCC(OC(C)=O)[C@@H]1[C@@H](N(Cc2ccc(-c3cccc(C(F)(F)F)c3)o2)C(=O)c2ccc(C)cc2)c2cc(OCCCO)ccc2N1C(=O)c1ccc2ccccc2c1` (some centres undefined), 0.313. As for `C=CCC(OC(C)=O)[C@@H]1[C@@H](N(Cc2cccc3ccccc23)C(=O)Cc2ccc(F)cc2)c2cc(OCCCO)ccc2N1C(=O)c1ccc2ccccc2n1` (some centres undefined), the figure is 0.104; as for `C[C@H]1NC(=O)[C@@]23C(=O)N[C@@H](Cc4ccccc4)C2[C@H](C)[C@@]2(C)O[C@H]2C3/C=C/C/C=C\CNC(=O)[C@H](Cc2ccccc2)NC1=O` (some centres undefined), 0.967.

Consider `CCCCCCCCCCC(O)C1C=CC2C(=O)N(C)C(=O)C2N1Nc1ccc([N+](=O)[O-])cc1[N+](=O)[O-]` (centres undefined), for which the composite z-score amounted to 1.1. With `NCCCCCCNC(=O)[C@@H]1C[C@@H]2C(=O)N[C@@H](CCCCN)C(=O)N2[C@@H]1c1cccc(OCCO)c1` the figure was 0.362. Turning to `N#Cc1ccc(C(O)C2C=CC3C(=O)N(c4ccccc4)C(=O)C3N2Nc2ccccc2)cc1` (centres undefined), the composite z-score came out at 0.744. As to `CC1=C([C@H](O)CCc2ccccc2)[C@H](CO)[C@@H]2C(=O)N(C)C(=O)[C@@H]2C1`, the composite z-score turned out to be 0.394.

As to `CCOC(=O)C1=CC[C@@H](c2cccc(Cl)c2)N(S(=O)(=O)c2ccc(C)cc2)C1`, the composite z-score amounted to 0.126. The molecule `COCCOC(=O)N1C(=O)[C@@]2(c3cc(C#Cc4ccc(OC)cc4)ccc31)[C@H](C(=O)Nc1nc3ccccc3s1)[C@H]1C(=O)O[C@H](c3ccccc3)[C@H](c3ccccc3)N1[C@@H]2c1ccc(O)cc1` registered a composite z-score of 1.08. With `COc1ccc(C#Cc2ccc3c(c2)[C@]2(C(=O)N3)[C@H](c3ccc(O)cc3)N3[C@H](c4ccccc4)[C@H](c4ccccc4)OC(=O)[C@H]3[C@@H]2C(=O)O)cc1` the figure was -0.17. As for `CC(C)C[C@@H]1NC(=O)[C@@H]2C[C@H](C(=O)NCCCCCN)[C@H](c3ccc(O)cc3)N2C1=O`, the composite z-score is 0.894.

With `CN1C(=O)C2C=CC(C(O)c3ccc(F)cc3)N(Nc3ccccc3)C2C1=O` (centres undefined), the composite z-score was 1.02.

As for `CCC[C@@H]1C[C@@]1(CCC)[C@@H](NC(=O)OCc1ccccc1)c1ccc(-c2ccccc2)cc1`, the composite z-score was -0.621. The molecule `COc1ccc(NC(=O)O[C@H]2[C@H](OC(=O)Nc3ccccc3)[C@H](OC(=O)Nc3ccccc3)[C@@H](OC)O[C@@H]2CO)cc1` showed a composite z-score of 0.989. Molecule `CC(C)[Si](C#C[Si](C(C)C)(C(C)C)C(C)C)(O[C@H](C)c1cn([C@H](CO)Cc2ccccc2)nn1)C(C)C` gave a composite z-score of 0.407. For `[N-]=[N+]=NCc1ccccc1[C@@H]1OC(c2ccc(OCCCO)cc2)=N[C@]1(CCS(=O)(=O)c1ccccc1)C(=O)NCC(O)CO` (some centres undefined), the composite z-score is 0.832.
